{"source": "ChEMBL document CHEMBL4513146", "about": "“CO-ADD screening of Karazin Kharkiv National University (Ukraine) compounds”", "key": {"Staphylococcus aureus": {"system": "Staphylococcus aureus", "conditions": "Concentration 32 ug.mL-1;; ASSAY_TEST Inhibition of Bacterial Growth; detection method Absorption (OD600); MEDIA CAMHB; plate type 384well; NBS; CORNING #3640; time 18 hr"}, "Escherichia coli": {"system": "Escherichia coli", "conditions": "Concentration 32 ug.mL-1;; ASSAY_TEST Inhibition of Bacterial Growth; detection method Absorption (OD600); MEDIA CAMHB; plate type 384well; NBS; CORNING #3640; time 18 hr"}}, "note": "Measured potencies and affinities stand elsewhere.", "data": [{"smiles": "Cc1ccc(NC(=O)Cn2nc3c(Oc4ccccc4)nccn3c2=O)c(Br)c1", "values": [{"measurement": "Inhibition", "setting": "Staphylococcus aureus", "result": 1.04, "unit": "%"}, {"measurement": "Inhibition", "setting": "Escherichia coli", "result": -7.68, "unit": "%"}]}, {"smiles": "Cc1ccc(-c2ccc3nn(Cc4cccc(Br)c4)c(=O)n3n2)cc1", "values": [{"measurement": "Inhibition", "setting": "Staphylococcus aureus", "result": 2.3, "unit": "%"}, {"measurement": "Inhibition", "setting": "Escherichia coli", "result": -6.95, "unit": "%"}]}, {"smiles": "CCc1ccc(N(Cc2ccc(F)cc2)S(=O)(=O)c2cccn3c(CC)nnc23)cc1", "values": [{"measurement": "Inhibition", "setting": "Staphylococcus aureus", "result": 19.9, "unit": "%"}, {"measurement": "Inhibition", "setting": "Escherichia coli", "result": -4.69, "unit": "%"}]}, {"smiles": "Cc1ccc(-c2cc3c4nn(CC(=O)Nc5ccc6c(c5)OCCO6)c(=O)n4ccn3n2)cc1C", "values": [{"measurement": "Inhibition", "setting": "Staphylococcus aureus", "result": 13.07, "unit": "%"}, {"measurement": "Inhibition", "setting": "Escherichia coli", "result": -3.26, "unit": "%"}]}, {"smiles": "CCOc1ccc(NC(=O)Cn2nc3c4cc(-c5ccc(Cl)cc5)nn4ccn3c2=O)cc1", "values": [{"measurement": "Inhibition", "setting": "Staphylococcus aureus", "result": 0.29, "unit": "%"}, {"measurement": "Inhibition", "setting": "Escherichia coli", "result": -4.33, "unit": "%"}]}, {"smiles": "COc1ccc(C(=O)CSc2nnc3c(=O)n(-c4ccccc4)ccn23)cc1OC", "values": [{"measurement": "Inhibition", "setting": "Staphylococcus aureus", "result": -10.93, "unit": "%"}, {"measurement": "Inhibition", "setting": "Escherichia coli", "result": -14.26, "unit": "%"}]}, {"smiles": "CCCNC(=O)Cn1nc2cc(C)nc(Nc3cc(C)cc(C)c3)n2c1=O", "values": [{"measurement": "Inhibition", "setting": "Staphylococcus aureus", "result": 13.08, "unit": "%"}, {"measurement": "Inhibition", "setting": "Escherichia coli", "result": 0.71, "unit": "%"}]}, {"smiles": "CCOc1ccc(-n2ccn3c(=O)n(CC(=O)Nc4ccc(Br)cc4)nc3c2=O)cc1", "values": [{"measurement": "Inhibition", "setting": "Staphylococcus aureus", "result": -12.91, "unit": "%"}, {"measurement": "Inhibition", "setting": "Escherichia coli", "result": -1.87, "unit": "%"}]}, {"smiles": "Cc1cccc(-c2nc(CSc3nc4ccccc4n4c(C(C)C)nnc34)c(C)o2)c1", "values": [{"measurement": "Inhibition", "setting": "Staphylococcus aureus", "result": 9.08, "unit": "%"}, {"measurement": "Inhibition", "setting": "Escherichia coli", "result": 2.13, "unit": "%"}]}, {"smiles": "CCCCc1ccc(NC(=O)CSc2nnc3c4cc(-c5ccc(C)cc5)nn4ccn23)cc1", "values": [{"measurement": "Inhibition", "setting": "Staphylococcus aureus", "result": 10.93, "unit": "%"}, {"measurement": "Inhibition", "setting": "Escherichia coli", "result": 0.28, "unit": "%"}]}, {"smiles": "CCC(Sc1nnc2c(=O)n(-c3ccccc3)ccn12)C(=O)Nc1cc(F)ccc1F", "note": "(centres undefined)", "values": [{"measurement": "Inhibition", "setting": "Staphylococcus aureus", "result": 6.45, "unit": "%"}, {"measurement": "Inhibition", "setting": "Escherichia coli", "result": -6.05, "unit": "%"}]}, {"smiles": "CCOc1ccc(NC(=O)Cn2nc3c(N4CCCC4)nccn3c2=O)cc1", "values": [{"measurement": "Inhibition", "setting": "Staphylococcus aureus", "result": 0.84, "unit": "%"}, {"measurement": "Inhibition", "setting": "Escherichia coli", "result": -1.53, "unit": "%"}]}]}
